HEK293 tox: Cytotoxic Profiling in HEK 293 Cell Line of Diverse Libraries Using Quantitative High-Throughput Screening. HEK 293 viability, ATP luminescence (CellTiter-Glo), 48-72 h. 94,000 compounds, 6.6% hits. Potency, µM (series often up to 115 µM), inactives show at the highest dose activity change, negative = cytotoxicity, usual class: inhibitors. AID 1345083, 2018; also: nearly all actives have a fitted effect of over 60% in size
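HEK 293 cells at 250 cells/well were exposed to compounds by pintool transfer for 48 or 72 hr at 37 degree Celsius, 5% CO2. Viability was read as ATP-coupled luminescence with CellTiter-Glo after 10 min at room temperature.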
Luciferase inh: Firefly luciferase inhibition profiling of diverse chemical library using quantitative high-throughput screening; Luciferin 4-monooxygenase (Photinus pyralis), P08659; purified P. pyralis luciferase, luminescence, biochemical; Potency, µM (doses to about 115 µM), hits mostly inhibitors; 76,000 compounds, 2.5% hits; also: nearly all actives have a fitted effect of over 65% in size
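Biochemical qHTS: compound (6-point titration) added to 10uM D-luciferin plus 10uM ATP in Tris acetate pH 7.5 buffer with Mg, Tween-20 and BSA, then purified enzyme at 10nM; light output imaged.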
3T3 cytotox: Cytotoxic Profiling in NIH 3T3 Cell Line of Diverse Libraries Using Quantitative High-Throughput Screening. Potency, µM (top dose mostly 96.7 µM), without a hit: top-dose activity change, negative = cytotoxicity, actives largely listed as inhibitors. NIH 3T3 viability, CellTiter-Glo ATP luminescence, 48-72 h. 94,000 compounds, 4.3% hits; also: nearly all actives have a fitted effect of over 55% in size
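Cytotoxicity was measured by CellTiter-Glo ATP luminescence after 48 or 72 h compound exposure at 37 °C. Mouse NIH 3T3 fibroblasts were seeded at 400 cells/well and dosed by 23 nL pin transfer.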
hNpr1 antagonist: Natriuretic polypeptide receptor (hNpr1) antagonism - Primary qHTS; Atrial natriuretic peptide receptor 1 (Homo sapiens), P16066; HEK293 hNpr1 GloSensor cGMP, ANP-stimulated luminescence; Potency, µM (series often up to 46.3 µM), without a hit: top-dose activity change, negative = inhibition, usual class: inhibitors; 76,000 compounds, 1.6% hits; AID 1347048, 2019; calls by dose curve; also: nearly all actives have a fitted effect of over 60% in size
Target sequence (P16066 whole entry, looked up): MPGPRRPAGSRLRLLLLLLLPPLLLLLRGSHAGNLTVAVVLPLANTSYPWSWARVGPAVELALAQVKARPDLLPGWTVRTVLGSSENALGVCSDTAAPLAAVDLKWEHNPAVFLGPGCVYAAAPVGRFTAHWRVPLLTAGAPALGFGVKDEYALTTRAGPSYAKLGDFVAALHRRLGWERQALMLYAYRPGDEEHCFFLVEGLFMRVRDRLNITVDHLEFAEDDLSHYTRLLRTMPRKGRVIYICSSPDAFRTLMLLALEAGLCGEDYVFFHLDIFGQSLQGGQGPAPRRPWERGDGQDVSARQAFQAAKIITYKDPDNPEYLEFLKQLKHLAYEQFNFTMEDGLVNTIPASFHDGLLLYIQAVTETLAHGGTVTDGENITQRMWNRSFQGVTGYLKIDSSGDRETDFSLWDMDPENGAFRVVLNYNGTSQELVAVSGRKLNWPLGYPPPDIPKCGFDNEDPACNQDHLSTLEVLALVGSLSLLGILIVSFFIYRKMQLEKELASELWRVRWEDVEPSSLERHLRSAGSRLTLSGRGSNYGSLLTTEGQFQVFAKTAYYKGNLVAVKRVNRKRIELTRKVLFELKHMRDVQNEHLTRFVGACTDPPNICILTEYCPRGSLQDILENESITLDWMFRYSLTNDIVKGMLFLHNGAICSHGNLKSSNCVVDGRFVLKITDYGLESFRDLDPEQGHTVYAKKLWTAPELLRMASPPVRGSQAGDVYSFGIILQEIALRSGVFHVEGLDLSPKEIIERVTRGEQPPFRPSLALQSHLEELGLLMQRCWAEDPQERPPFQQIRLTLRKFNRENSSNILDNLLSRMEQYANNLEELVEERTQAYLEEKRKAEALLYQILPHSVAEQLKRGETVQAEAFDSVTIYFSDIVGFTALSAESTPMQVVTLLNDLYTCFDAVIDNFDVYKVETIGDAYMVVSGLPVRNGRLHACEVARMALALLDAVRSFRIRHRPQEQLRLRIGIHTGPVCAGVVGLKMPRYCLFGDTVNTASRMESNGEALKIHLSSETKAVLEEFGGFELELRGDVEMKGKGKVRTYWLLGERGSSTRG
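Compound pre-incubated 30 min at room temperature on GloSensor-loaded HEK293 cells stably carrying hNpr1 and the pGS-40F cGMP biosensor. Stimulation uses hNppA at 0.1 nM final; luminescence is taken at baseline and 20 min post-agonist.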
GPT2 inhibitor: Primary qHTS assay for inhibitors of Glutamate pyruvate transaminase 2 (GPT2); Recombinant GPT2, coupled pyruvate oxidase/HRP Amplex Red fluorescence; Potency, µM (highest dose often 57.7 µM), for inactives: at the highest dose activity change, negative = inhibition, usual class: inhibitors; 100,000 compounds, 0.25% hits; also: nearly all actives have a fitted effect of over 60% in size
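Recombinant GPT2 (10ng/uL) with 250uM a-KG and 2mM L-alanine, 30 min at room temperature, in HEPES pH 7.5 buffer. Pyruvate detected by pyruvate oxidase/HRP/Amplex Red fluorescence after 30 min in the dark; AOA (50uM) as positive control.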
Numbers without * were called inactive; i = inactive; ? = inconclusive; . = no result given; ! = not active in a repeat; [ ] = dose if it differs, or a comment. An excerpt weighted towards active compounds, which were near 10% of everything screened. Unless noted, calls follow the shape of the dose curve; as a rule, active = well fitted curve in the direction sought with a large enough effect; inconclusive = small, poorly fitted or top-dose-only effect, or another doubt; inactive = no such curve, though single readings can be large; an effect the other way counts as inactive or inconclusive. % is scaled to controls: 0 for no effect and ±100 for the full control effect; potency is read from the fitted curve at half-maximal effect.

SMILES | HEK293 tox | Luciferase inh | 3T3 cytotox | hNpr1 antagonist | GPT2 inhibitor
Cc1noc2c(-c3cccc(CO)c3)cc(-c3cccc(C(F)(F)F)c3)nc12 | 45µM* | i | 25µM* | -3%[70.6 µM] | -6%[88.5 µM]
COCCOC1CCN(C(=O)c2cn[nH]c2-c2ccc(F)cc2)CC1 | 11% | ? | -10% | 6% | 3%
CCOc1nccn2c(-c3ccc(CNc4ccc(OC)nc4)cc3)cnc12 | ? | 22µM* | ? | -14%[70.6 µM] | ?
CCN(Cc1cccnc1)C(=O)c1cc(-c2cnn(CC)c2)nc2cc(C)ccc12 | -19% | ? | 6.3µM* | -4% | i
COc1ccccc1CN1CCc2nc(C(=O)N3CCOCC3)oc2CC1 | 100µM* | i | ? | -6%[70.6 µM] | i
O=C(Cc1ccc(N(Cc2cccc(F)c2)C(=O)c2ccco2)cc1)Nc1ccccc1 | 45µM* | i | 35µM* | 0% | i
O=C(Cc1cccc(Cl)c1)NC1CCCN(c2ccc3nnc(C4CC4)n3n2)C1 (centres undefined) | -14% | . | -25% | . | .
O=C1c2ccccc2OCC2(CCN([S+](=O)([O-])c3ccccc3)C2)N1[S+](=O)([O-])c1ccccc1 (centres undefined) | ? | i | -19% | 2% | 1%
O=C1c2cnc(-c3ccc(F)cc3)nc2OCCN1Cc1ccc(F)cc1F | ? | i | ? | -11%[70.6 µM] | i
CN(Cc1ccccc1C(F)(F)F)C(=O)Cc1cccc(Cl)c1 | 79µM* | i | ? | 0%[70.6 µM] | i
COc1cccc(-c2nc(CN3CCCC3=O)no2)c1 | 12% | ? | -3% | 5% | -4%
CC1(C)[C@H]2CC[C@@H](CNC(=O)c3cccc(Br)c3)[C@@H]1C2 | 100µM* | i | ? | -2%[70.6 µM] | 0%[88.5 µM]
COc1ccc(C(=O)N2CCn3c(nnc3-c3cccnc3)C2)cc1 | -4% | . | -7% | . | 2%
Cc1ccc(-c2cc3c(=O)n(CCNC(=O)Cc4c[nH]c5ccccc45)ccn3n2)c(C)c1 | 40µM* | ? | -27% | ? | -3%
CN(Cc1ccc(-c2ccccc2)cc1)Cc1cccnc1 | ? | 50µM* | ? | 8.9µM* | -24%[88.5 µM]
Cc1ccc(OCCC2CCN(C(=O)Cc3c[nH]c4ccccc34)C2)cc1 (centres undefined) | 35µM* | i | ? | ? | -3%
NCCc1cccc(CN2CCCC(COc3ccccc3F)C2)c1 (centres undefined) | ? | i | 35µM* | -1% | i
CCN(CC)C(=O)CCc1c(C)nn(-c2ccc(F)cc2)c1Oc1ccccc1 | ? | i | ? | -20% | 1%
O=C(c1ccc(C(F)(F)F)cc1)N1CCC2(CC1)CC(c1cccc(C(F)(F)F)c1)=NO2 | 40µM* | i | ? | -26% | -1%
O=c1ncn(CC2CC2)c2ccc(-c3ccc(F)cc3F)nc12 | -42%[172 µM] | i | 100µM* | 0%[70.6 µM] | -9%[88.5 µM]
O=C(c1ccc(-c2ccccc2)cc1)N1C[C@@H]2C[C@H](C1)c1ccc(NS(=O)(=O)c3cccc(F)c3)c(=O)n1C2 | 50µM* | ? | ? | -6% | i
COc1ccccc1Nc1ccnc(N2CCCC(C(=O)NCCc3ccccc3)C2)n1 (centres undefined) | ? | . | 16µM* | . | i
CN1CCN(c2cc(=O)c3ccnc(NCc4ccccc4)c3o2)CC1 | i | i | ? | 4%[70.6 µM] | -2%[88.5 µM]
COc1ccccc1-c1nc(C(=O)NCCc2ccc(Cl)cc2)n2ccncc12 | ? | . | 28µM* | . | 4%
O=C1CCCCCN1CCc1nc(C2CCOC2)no1 (centres undefined) | -7% | i | -14% | 6% | i
SMILES | HEK293 tox | Luciferase inh | 3T3 cytotox | hNpr1 antagonist | GPT2 inhibitor
CCCn1c(C)cnc1CC1CCN(C(=O)c2ccc(OC)cc2OC)CC1 | ? | i | -4% | -2% | i
COc1ccc(N2CCN(c3nc(C(=O)NCC4CCCCC4)cs3)CC2)cc1 | -26% | i | -10% | -15% | i
O=C(COc1ccccc1)Nc1ccc2c(c1)CN(CCc1ccc(F)cc1)C(=O)CO2 | ? | ? | ? | 16µM* | i
CCOC(=O)C1CCCN(C(=O)c2nc3sccn3c2-c2ccc(F)cc2)C1 (centres undefined) | -20% | . | -25% | . | i
Cc1oc(-c2ccccc2)nc1Cn1ccn2nc3c(c2c1=O)CCCC3 | -30% | i | -11% | -2% | -2%
CSCCNC(=O)c1cc(Br)cn2ccnc12 | -24%[172 µM] | 45µM*! | -13%[138 µM] | 11%[70.6 µM] | 4%[88.5 µM]
C=CCNC(=O)N[C@H]1CCN(C(=O)CC(C)(C)C)[C@@H]1C(=O)N[C@@H](Cc1cccs1)C(N)=O | -2% | i | -10% | 3% | -3%
O=C(Cc1c[nH]c2ccccc12)NC1CCCc2c1[nH]c1ccc(F)cc21 (centres undefined) | 35µM* | i | 32µM* | -15% | -10%
CC(C)C[C@@H]1N[C@H](C(=O)NCc2ccccc2)Cc2cn(Cc3cccnc3)c3cccc1c23 | 25µM* | i | ? | -21% | -10%
COC(=O)N1CCN(c2nccc(Nc3ccccc3F)n2)CC1 | 89µM* | . | ? | . | 1%[88.5 µM]
Cc1nnc([C@H]2CCN(C(=O)c3ccccc3)C2)o1 | i | i | i | 10%[70.6 µM] | 4%[88.5 µM]
COc1ccc(-c2noc([C@@H]3CCCN3C3CCCCC3)n2)cn1 | ? | i | ? | -3%[70.6 µM] | i
CNC(=O)CCn1ncc2cc(OCc3ccccc3-c3ccc(OC)cc3C)ccc21 | 100µM* | ? | ? | -2%[70.6 µM] | -2%[88.5 µM]
CCOc1ccccc1C1NC(=O)N(CC(=O)NC(C)(C)C)C2=C1C(=O)OC2 (centres undefined) | 3% | i | 4% | 2% | -7%
CC1(CNc2ccccc2)COc2ccc(C(=O)NCc3ccc(F)cc3)cc2N1 (centres undefined) | 71µM* | i | 45µM* | -19%[70.6 µM] | 0%[88.5 µM]

Screening results from PubChem BioAssay.
